This is an account of results in PubChem BioAssay (NCI).

The panel holds about 83,000 compounds, 20% with a hit somewhere; the sample as a whole holds those more often.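 How to read the values: 0–100, growth inhibition (40 = 60% inhibited); 0, no net growth; -100 to 0, cell death (-40 = 40% of starting cells died; -100 = all dead).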 Unmarked numbers belong to inactive results. Active and inactive are the calls of the source. How the source made its calls: active means growth percent below 10; inactive means the rest.

Assay in all cases: NCI-60 one-dose screen, 48 h (100 = growth as untreated, 0 = no growth, -100 = all killed)
What all share (details): 10 µM unless noted

Test [1] concerns SK-MEL-2 melanoma.
In test [2] the test system is EKVX NSCLC.
For test [3], the system named is SN12C renal.
The test system of test [4] is UO-31 renal.
For test [5], the system named is TK-10 renal.
The subject of test [6] is ACHN renal.
Test [7] concerns CAKI-1 renal.
Test [8] deals with A498 renal.
The subject of test [9] is CCRF-CEM leukemia.
The test system of test [10] is MOLT-4 leukemia.

For the molecule `CCOC(=O)c1c(NC(=O)c2ccc(C(C)C)cc2)sc2c(CN(C)C)c(O)ccc12`, the growth in test [1] is 88.3%; in test [2], 97.1%; in test [3] it was 82%; in test [4], 70.5%; in test [5], 107%; in test [6], 37.8%. Moreover, the growth in test [7] is 75.7%; in [8], 41.5%; in [9], 8.75% (active); in test [10], -21% (active).
Regarding `N#CC1=C(N)Oc2c(sc3c(F)cccc23)C1c1ccc(F)cc1` (stereo not given), the growth in test [1] is -4.03% (active); in test [2], 47.3%; in test [3], 42.4%; in [4] it was 41.9%; in test [5], 35.8%; in [6], 46.6%. The growth in test [7] was 29.1%; in test [8], 23.2%; in test [9] it was 19.8%; in [10], 18.4%.
Turning to `Cn1c(O)c(C=NCCN=Cc2c(O)n(C)c(=O)n(C)c2=O)c(=O)n(C)c1=O`, the growth in [1] is 120%; in test [2] it was 102%; in test [3], 95.6%; in [4], 84.7%; in test [5] it was 116%; in test [6], 101%. Also, the growth in test [7] was 94.4%; in test [8], 127%; in test [9], 7.42% (active); in test [10], -46.6% (active).
Turning to `CCOC(=O)c1cnc2ccccc2c1Cl`, the growth was 109% in test [1]; 103% in [2]; 102% in test [3]; 95.1% in [4]; 84.4% in test [5]; 99.4% in test [6]. Also, the growth in [7] was 94.8%; in [8], 56.6%; in test [9], 118%; in test [10], 99.9%.
Turning to `C#CCn1cnc2c(Nc3cccc(NC(=O)C=C)c3)ncnc21`, the growth in test [1] was 84.1%; in [2] it was 84.8%; in [3] it was 83.4%; in [4], 42.3%; in [5], 93.3%; in [6] it was 69.1%. The growth was 82.1% in test [7], 80.5% in test [8], 81.6% in test [9] and 71.2% in [10].
With `Cc1nnc(NC(=O)c2nc(S(=O)(=O)Cc3ccc(F)cc3)ncc2Cl)s1`, the growth in test [1] is 89.5%; in test [2], 90.5%; in [3] it was 64.7%; in test [4], 73.6%; in test [5], 79%; in test [6], 96.5%. Further, the growth in test [7] was -86.3% (active); in [8], 115%; in test [9] it was -43.3% (active); in test [10] it was 11.3%.
For the molecule `O=S(=O)(NCCNc1nccc(-c2c(-c3cccc(F)c3)nc3occn23)n1)c1ccc(Br)cc1`, the growth in [1] was 103%; in test [2] it was 89.5%; in test [3] it was 78.7%; in test [4] it was 64%; in test [5], 103%; in test [6], 62%. Further, the growth in test [7] was 70.5%; in [8], 81.3%; in test [9] it was 60.3%; in test [10] it was 82.5%.
For `C=C1CC[C@@H]2[C@](C)(COC(C)=O)[C@H](OC(C)=O)CC[C@@]2(C)[C@@H]1CC(Sc1ccccc1)C1=CCOC1=O` (stereo not given in full), the growth in test [1] is -1.66% (active); in [2], 57.7%; in test [3] it was 1.3% (active); in test [4] it was 35.6%; in [5], 11.4%; in test [6], -13.7% (active). Further, the growth in [7] was 90.6%; in test [8], 86.3%; in test [9], -5.24% (active); in test [10] it was -3.93% (active).
`CCCC(O)Cn1ncc(C(=O)OCC)c1NC(=O)NCc1ccccc1F` (stereo not given): the growth is 74.3% in test [1]; 95.7% in test [2]; 96.8% in [3]; 74.2% in [4]; 99.1% in test [5]; 107% in test [6]. The growth was 80.1% in test [7], 90.7% in test [8], 76.3% in test [9] and 71% in test [10].
Turning to `CC1(C)c2[nH]c3ccccc3c2C[C@]2(C)[C@H]3CC=C4[C@@H]5C[C@@](C)(C(N)=O)CC[C@]5(C)CC[C@@]4(C)[C@]3(C)CC[C@@H]12`, the growth in [1] was 80.3%; in test [2] it was 31.9%; in test [3] it was 61.8%; in test [4], 47.3%; in test [5], 84.2%; in [6], 45.7%. Besides, the growth in test [7] was 57.7%; in [8], 67.9%; in [9] it was 54.7%; in test [10] it was 51.2%.
Turning to `COC(C(=O)[C@@H](O)[C@@H](C)O)[C@@H]1Cc2cc3cc(O[C@H]4C[C@@H](O[C@H]5C[C@@H](O)[C@H](O)C(C)O5)[C@H](O)C(C)O4)c(C)c(O)c3c(O)c2C(=O)[C@H]1O[C@H]1C[C@@H](O[C@H]2C[C@@H](O[C@H]3C[C@@H](O)[C@H](OC)C(C)O3)[C@@H](O)C(C)O2)[C@H](O)C(C)O1` (stereo not given in full), the growth was -43.7% (active) in [1]; 12.3% in test [2]; 15.9% in test [3]; -8.18% (active) in test [4]; -2% (active) in test [5]; 4.45% (active) in [6]. Moreover, the growth in test [7] was 13.7%; in [8], -47.5% (active); in test [9], 9.56% (active); in test [10] it was -6.79% (active).
As for `COc1ccc(/C(C)=C(/c2ccc(OCCCN(C)C)cc2)c2ccc(OC(=O)Cc3ccccc3)cc2)cc1`, the growth in test [1] is 91%; in [2], 65.8%; in [3], 82.4%; in test [4], 53.4%; in [5], 95.2%; in test [6], 87.2%. Besides, the growth is 92.9% in test [7], 83.1% in [8], 65% in test [9] and 47.5% in test [10].
In the case of `CCCCC(=O)Nc1ncc(Cc2ccc(Cl)cc2)s1`, the growth in test [1] is 90.4%; in test [2], 72.2%; in test [3] it was 74.6%; in test [4] it was 58.2%; in test [5], 84.8%; in test [6] it was 81.8%. Besides, the growth is 42.3% in test [7], 70.6% in test [8], 76.4% in test [9] and 66.2% in [10].
